Results on eight compounds are retold here after PubChem BioAssay (NCI).

A short description of assay [1]: NCI Yeast Anticancer Drug Screen. Data for the rad50 strain (AID 155).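 Note: 0% = growth of vehicle-only cultures of the same strain.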 The following applies: S. cerevisiae rad50 strain growth inhibition, stronger effect = higher value. The method, boiled down:
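Readout: growth inhibition relative to vehicle-treated cultures. Compound exposure was carried out in a genetically defined yeast strain deficient in DNA damage repair.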

Assay [2] can be described thus: NCI Yeast Anticancer Drug Screen. Data for the mec2-1 strain (AID 157). The conditions noted are these: S. cerevisiae mec2-1 strain, stronger effect = higher value. The method, boiled down:
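Strain: mec2-1 (DNA repair/cell cycle alteration). Compound exposure, then growth measured; inhibition expressed relative to vehicle.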

A short description of assay [3]: NCI Yeast Anticancer Drug Screen. Data for the sgs1 mgt1 strain (AID 161).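 Note: 0% = growth of cultures given vehicle only.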 The following applies: S. cerevisiae sgs1 mgt1 strain, stronger effect = higher value. A digest of the protocol:
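Inhibition of yeast growth, normalised to vehicle-treated controls, is reported for a strain bearing genetic alterations in DNA damage repair.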

A short description of assay [4]: NCI Yeast Anticancer Drug Screen. Data for the cln2 rad14 strain (AID 165).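 Note: 0% = growth equal to vehicle treated cultures.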 The following applies: S. cerevisiae cln2 rad14 strain, stronger effect = higher value. The method, boiled down: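 Compounds are applied to the cln2 rad14 yeast strain, and growth is then compared with that of vehicle-treated cultures to give inhibition.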
A short description of assay [5]: NCI Yeast Anticancer Drug Screen. Data for the bub3 strain (AID 167). The conditions noted are these: S. cerevisiae bub3 mutant strain, stronger effect = higher value. A digest of the protocol:
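Readout: yeast growth inhibition, expressed relative to vehicle-only wells. The test organism is a mutant strain from a panel with lesions in DNA repair or checkpoint genes.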

Assay [6] in a line: NCI Yeast Anticancer Drug Screen. Data for the mlh1 rad18 strain (AID 175). The conditions noted are these: S. cerevisiae mlh1 rad18 strain growth inhibition, stronger effect = higher value. The method, boiled down: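 Read-out is yeast growth inhibition, calculated against vehicle-only controls. The compound was applied to a strain engineered with DNA damage repair alterations.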
Setting [7] is: at 5.0 µM (retest, dose inferred, filed as 0.5).
Where [8] appears, read: at 50.0 µM (retest, dose inferred, filed as 5.0).

The structures appear in SMILES notation. “And” between values parts separate entries of the source, which are not always exact repeats. Equal entries are not always repeated. The panel holds about 79,000 compounds, 15% with a hit somewhere; the sample as a whole holds those more often. Some structures have more than one record in an assay (separate samples or runs), and their calls can disagree. The source made the active and inactive calls. Cut-off read from the data, not from the text of the source: active = growth inhibition above about 70%; inactive = the rest.

Consider `CC(=O)C1CCC2C3CCC4CC([N+]5(C)CCCCC5)CCC4(C)C3CCC12C` (centres undefined), for which the growth inhibition in assay [1] (setting [7]) was 2% (inactive); in assay [1] (setting [8]), 29% (inactive); in assay [1] (at 50.0 µM) it was 82.3% (active); in assay [2] (setting [7]), 17% (inactive); in assay [2] (setting [8]) it was 71% (active); in assay [2] (at 50.0 µM) it was 79.9% (active). The growth inhibition in assay [3] (setting [7]) is 10% (inactive); in assay [3] (setting [8]), 87% (active); in assay [3] (at 50.0 µM), 97.5% (active); in assay [4] (setting [7]), 8% (inactive); in assay [4] (setting [8]), 31% (inactive); in assay [4] (at 50.0 µM), 81.1% (active). In addition, the growth inhibition is 8% (inactive) in assay [5] (setting [7]); 64% (inactive) in assay [5] (setting [8]); 86.5% (active) in assay [5] (at 50.0 µM); 18% (inactive) in assay [6] (setting [7]); 65% (inactive) in assay [6] (setting [8]); 92% (active) in assay [6] (at 50.0 µM).
For `CCC[CH2][Sn]([Cl])([CH2]C)[O][Sn]([Cl])([CH2]C)[CH2]CCC` (centres undefined), the growth inhibition in assay [1] (setting [7]) was 88% (active); in assay [1] (setting [8]), 98% (active); in assay [1] (at 50.0 µM) it was 83.5% (active); in assay [2] (setting [7]) it was 96% (active); in assay [2] (setting [8]), 99% (active); in assay [2] (at 50.0 µM), 88.2% (active). Also, the growth inhibition was 81% (active) in assay [3] (setting [7]); 97% (active) in assay [3] (setting [8]); 89.6% (active) in assay [3] (at 50.0 µM); 84% (active) in assay [4] (setting [7]); 97% (active) in assay [4] (setting [8]); 91.2% (active) in assay [4] (at 50.0 µM). Also, the growth inhibition in assay [5] (setting [7]) was 84% (active); in assay [5] (setting [8]) it was 97% (active); in assay [5] (at 50.0 µM) it was 89.2% (active); in assay [6] (setting [7]) it was 95% (active); in assay [6] (setting [8]), 98% (active); in assay [6] (at 50.0 µM) it was 90.2% (active).
For `CC1=[N+](Cc2cc(C)cc(C)c2O)CCCC1`, the growth inhibition is -5% (inactive) in assay [1] (setting [7]); 4% (inactive) in assay [1] (setting [8]); -5.5% (inactive) in assay [1] (at 50.0 µM); -8% (inactive) in assay [2] (setting [7]); -9% (inactive) in assay [2] (setting [8]); -7.45% (inactive) in assay [2] (at 50.0 µM). The growth inhibition in assay [3] (setting [7]) is -5% (inactive); in assay [3] (setting [8]), -57% (inactive); in assay [3] (at 50.0 µM), 41.2% (inactive); in assay [4] (setting [7]) it was -2% (inactive); in assay [4] (setting [8]), -4% (inactive); in assay [4] (at 50.0 µM), -3% (inactive). The growth inhibition in assay [5] (setting [7]) was -8% (inactive); in assay [5] (setting [8]), -1% (inactive); in assay [5] (at 50.0 µM) it was 1.2% (inactive); in assay [6] (setting [7]), -13% (inactive); in assay [6] (setting [8]), -8% (inactive); in assay [6] (at 50.0 µM) it was -24.7% (inactive).
Regarding `Cc1ccc(C(=O)OC(C(=O)O)C(OC(=O)c2ccc(C)cc2)C(=O)O)cc1` (centres undefined) (tested in a mixture with another compound), the growth inhibition in assay [1] (setting [7]) was 15% (inactive); in assay [1] (setting [8]), 79% (active); in assay [1] (at 50.0 µM), 6.35% (inactive) and 92.2% (active); in assay [2] (setting [7]), -7% (inactive); in assay [2] (setting [8]), 61% (inactive); in assay [2] (at 50.0 µM), 9% (inactive) and 93.7% (active). Moreover, the growth inhibition in assay [3] (setting [7]) is 28% (inactive); in assay [3] (setting [8]) it was 70% (active); in assay [3] (at 50.0 µM) it was 21.2% (inactive) and 93.8% (active); in assay [4] (setting [7]), 34% (inactive); in assay [4] (setting [8]), 77% (active); in assay [4] (at 50.0 µM) it was -1.75% (inactive) and 91.3% (active). Also, the growth inhibition in assay [5] (setting [7]) was -10% (inactive); in assay [5] (setting [8]) it was 88% (active); in assay [5] (at 50.0 µM), 23.3% (inactive) and 93% (active); in assay [6] (setting [7]) it was 19% (inactive); in assay [6] (setting [8]), 86% (active); in assay [6] (at 50.0 µM), 12.3% (inactive) and 92.5% (active).
As for `Cc1cc(O)c2c(c1)C(=O)C13C(=C2O)C(=O)C2C(O)C1C1C(O)C3C(=O)C3=C(O)c4c(O)cc(C)cc4C(=O)C321` (centres undefined), the growth inhibition is 18% (inactive) in assay [1] (setting [7]); 44% (inactive) in assay [1] (setting [8]); 69.7% (inactive) in assay [1] (at 50.0 µM); 57% (inactive) in assay [2] (setting [7]); 46% (inactive) in assay [2] (setting [8]); 76.2% (active) in assay [2] (at 50.0 µM). Further, the growth inhibition in assay [3] (setting [7]) is 40% (inactive); in assay [3] (setting [8]), 48% (inactive); in assay [3] (at 50.0 µM), 79.5% (active); in assay [4] (setting [7]), 64% (inactive); in assay [4] (setting [8]), 47% (inactive); in assay [4] (at 50.0 µM), 60.1% (inactive). For the same compound, the growth inhibition in assay [5] (setting [7]) is 88% (active); in assay [5] (setting [8]), 70% (active); in assay [5] (at 50.0 µM), 80.2% (active); in assay [6] (setting [7]), 34% (inactive); in assay [6] (setting [8]) it was 42% (inactive); in assay [6] (at 50.0 µM), 69% (inactive).
For the compound `CC(Cc1ccccc1)[N+](=O)[O-]` (centres undefined), the growth inhibition in assay [1] (setting [7]) is 8% (inactive); in assay [1] (setting [8]), 70% (active); in assay [1] (at 50.0 µM) it was 79% (active); in assay [2] (setting [7]) it was 0% (inactive); in assay [2] (setting [8]) it was 6% (inactive); in assay [2] (at 50.0 µM), -12.9% (inactive). Besides, the growth inhibition in assay [3] (setting [7]) is 2% (inactive); in assay [3] (setting [8]), 7% (inactive); in assay [3] (at 50.0 µM), -8.2% (inactive); in assay [4] (setting [7]), 3% (inactive); in assay [4] (setting [8]), -3% (inactive); in assay [4] (at 50.0 µM), -19.6% (inactive). The growth inhibition in assay [5] (setting [7]) is 7% (inactive); in assay [5] (setting [8]), 27% (inactive); in assay [5] (at 50.0 µM), -6.9% (inactive); in assay [6] (setting [7]), -1% (inactive); in assay [6] (setting [8]), 10% (inactive); in assay [6] (at 50.0 µM) it was 12.1% (inactive).
For `c1ccc(C[As+](c2ccccc2)(c2ccccc2)c2ccccc2)cc1`, the growth inhibition in assay [1] (setting [7]) is 24% (inactive); in assay [1] (setting [8]), 92% (active); in assay [1] (at 50.0 µM) it was 97.3% (active); in assay [2] (setting [7]), 4% (inactive); in assay [2] (setting [8]) it was 94% (active); in assay [2] (at 50.0 µM) it was 97.7% (active). Besides, the growth inhibition in assay [3] (setting [7]) was 1% (inactive); in assay [3] (setting [8]) it was 89% (active); in assay [3] (at 50.0 µM), 98.8% (active); in assay [4] (setting [7]) it was 1% (inactive); in assay [4] (setting [8]), 75% (active); in assay [4] (at 50.0 µM), 94.7% (active). Also, the growth inhibition in assay [5] (setting [7]) was 4% (inactive); in assay [5] (setting [8]) it was 96% (active); in assay [5] (at 50.0 µM), 93% (active); in assay [6] (setting [7]), 11% (inactive); in assay [6] (setting [8]), 89% (active); in assay [6] (at 50.0 µM), 97.7% (active).
With `O=C1c2ccccc2-c2c3c(cc4ccnc1c24)OCO3`, the growth inhibition in assay [1] (setting [7]) was 96% (active); in assay [1] (setting [8]), 97% (active); in assay [1] (at 50.0 µM), 86.2% (active) and 86.5% (active); in assay [2] (setting [7]), 57% (inactive); in assay [2] (setting [8]) it was 96% (active); in assay [2] (at 50.0 µM), 84.8% (active) and 88.2% (active). Also, the growth inhibition in assay [3] (setting [7]) was 50% (inactive); in assay [3] (setting [8]), 96% (active); in assay [3] (at 50.0 µM), 86.6% (active) and 86.2% (active); in assay [4] (setting [7]), 37% (inactive); in assay [4] (setting [8]), 95% (active); in assay [4] (at 50.0 µM), 81.7% (active) and 87% (active). Besides, the growth inhibition in assay [5] (setting [7]) was 61% (inactive); in assay [5] (setting [8]), 95% (active); in assay [5] (at 50.0 µM) it was 87.5% (active) and 87.3% (active); in assay [6] (setting [7]) it was 73% (active); in assay [6] (setting [8]), 95% (active); in assay [6] (at 50.0 µM) it was 85.8% (active) and 88% (active).
